Assay results: ChEMBL document CHEMBL4513216, “Probing the Open Global Health Chemical Diversity Library for Multistage-Active Starting Points for Next-Generation Antimalarials” (ACS Infect Dis, 2020)
About 8,600 (12%) of roughly 69,000 compounds showed an effect of 50% or more. What follows is part of a selection rich in strong results, with near analogues and random picks from the rest.

Tested on: Plasmodium berghei
Experiment: Screen against P. berghei liver stage (PbLuc), transformed with Luciferase, at 10uM
Assay type: functional, HepG2
Conditions: tested at 10 uM

Row | Compound | INHIBITION [%]
1 | CC(=O)c1sc(Nc2ccc(Cl)cn2)nc1C | -9.27
2 | O=C1COC2(CCN(CC3CC3)CC2)CN1c1ccsc1 | 78.8
3 | O=S(=O)(C1CC1)N1CCO[C@H]2[C@@H](Oc3cccnc3)CC[C@@H]21 | 37.1
4 | CN(C)c1ccc(CNC(=O)Nc2ccc(S(C)(=O)=O)nc2)cc1 | -24.75
5 | Cc1ncc(CN(C)C(=O)Nc2ccc(CN3CCOC3=O)cc2)s1 | 22.5
6 | O=C(NCCCNC(=O)C1CCC1)NCCn1cccc1 | 54.4
7 | CC1c2ncc(CNC(=O)C3CC3)n2CCN1Cc1ccsc1 (stereo not given) | -10.3
8 | CCN1CCC(NC(=O)CN2CCCC2Cn2cc(C)cn2)CC1 (stereo not given) | 11.2
9 | O=C(O)c1cnc(N2CCC(c3nccn3CC3CC3)CC2)c(Cl)c1 | 25.9
10 | Cc1ccc(CCN[C@@H]2c3ccccc3C3(CCNCC3)[C@H]2O)s1 | 54.4
11 | O=C(Cc1c[nH]c(=O)[nH]c1=O)N1CCCCC1CCc1cccc(O)c1 (stereo not given) | 57.6
12 | CC(Nc1nc2c(cnn2C)c(=O)[nH]1)c1ccc(F)cc1 (stereo not given) | 23.1
13 | CN(C)CCN1CC[C@@H]2[C@@H]1CCN2C(=O)c1cccc(Cl)c1 | 40.4
14 | CCc1noc(C2CCCCN2C(=O)c2nnc3ccccc3n2)n1 (stereo not given) | 62.4
15 | CC[C@@H](CO)NC(=O)c1cccc(CCC(C)(C)O)c1 | 5.78
16 | O=C(O)c1ncccc1N1CCCCC1 | 6.83
17 | C/C=C(\C)CN1C[C@@H](NC(=O)c2ccc(O)c(Cl)c2)C[C@H]1C(=O)NCC | 22.4
18 | Cn1cc(C2CCCN2C(=O)CCCOc2ccc(F)cc2)cn1 (stereo not given) | 0.914
19 | CCCS(=O)(=O)NCC(O)c1c(Cl)cccc1Cl (stereo not given) | 0.87
20 | CC1CN(C(=O)c2cnn(-c3ccccn3)c2C(C)C)CC(C)(C)O1 (stereo not given) | 51.5
21 | c1cnc(N2CCN3C[C@H](Oc4cncnc4)C[C@H]3C2)nc1 | 34.5
22 | CCCNC(=O)C(C)n1nc(-c2ccc(C)o2)cc(N)c1=O (stereo not given) | 31.6
23 | Cc1cc(N2CCN(Cc3nccn3C)CC2)cc(C)n1 | 4.92
24 | CCCN1CC(NC(=O)Nc2nc(C)n(C(C)C)n2)CC1=O (stereo not given) | 44.6
25 | COCC(=O)NC(Cc1cc(N(C)C)nc(C2CC2)n1)c1ccccc1 (stereo not given) | 51.4

Row | Compound | INHIBITION [%]
26 | COCC1CN(Cc2ccccn2)Cc2cn(C)nc21 (stereo not given) | 45.1
27 | Cn1cc(CCNC(=O)NC2CCN(Cc3ccccn3)CC2)cn1 | 16.8
28 | Cn1cccc1C(=O)N[C@@H]1CN(Cc2cccs2)[C@@H]2COC[C@@H]21 | -4.88
29 | CC(C)NC(=O)C1Cc2nc(-c3ccsc3)sc2N1CC1CC1 (stereo not given) | 23.3
30 | c1cc(CN2CC[C@@H]3[C@@H](CO[C@H]3CN3CCOCC3)C2)cs1 | -20.1
31 | O=C([C@H]1COC[C@H]2CN(c3ncc(F)cn3)C[C@H]21)N1CCOCC1 | -0.554
32 | Cc1cnc(N2CCCC3(COCCN(c4ccc(C)nn4)C3)C2)nc1 (stereo not given) | 52.6
33 | CCS(=O)(=O)NC(CCSC)C(=O)Nc1ccccc1C (stereo not given) | 20
34 | COCCc1noc(CN2CCN(c3ccc(OC)cc3)C(=O)C2C)n1 (stereo not given) | 3.3
35 | Cc1csc(C(C#N)C(=O)NCc2ccccc2)n1 (stereo not given) | 52.6
36 | COc1c(C2CCCN2C(=O)c2nccnc2N)c(C)nn1C (stereo not given) | 14.1
37 | O=C(c1ccoc1)N1CCC2(CC1)C(=O)N(CC1CC1)c1ccccc12 | 29.7
38 | c1cncc(C[C@H]2[C@H](N3CCOCC3)CCN2Cc2nccs2)c1 | 8.85
39 | O=C(NC1CCN(C2CC2)CC1)N1CCN(c2cnccn2)CC1 | 37.9
40 | CCCC(=O)NCc1cc(Br)c(OC)c(OC)c1 | -26.1
41 | CC(NCc1ccc(C(N)=O)cc1)c1ccc(Cl)c(Cl)c1 (stereo not given) | -29.2
42 | CCOc1ccccc1CNC1CCCN(Cc2noc(C)n2)C1 (stereo not given) | 21.5
43 | CN(C)C(=O)c1cnc2n1CCN(Cc1ccsc1)C2 | 3.11
44 | Cc1nn(C2CCCCC2)c2nc(C(C)(C)CN3CCOCC3)[nH]c12 | -16.9
45 | CCc1nc(-c2ccc(NC(=O)N3CCCC3)cc2)no1 | -81
46 | COC1CCN(c2ccc(NC(=O)Cn3cccn3)cc2)CC1 | 8.31
47 | N#Cc1ccc(C(=O)N2C[C@H](OCc3cccnc3)[C@H]3COC[C@H]32)cc1 | -5.31
48 | CCOC(=O)c1cnn(C2CCN(C(=O)CC(C)(C)C)CC2)c1N | -17.4
49 | c1cnc(N2CCCC3(CCN(CC4CCOC4)CC3)C2)nc1 (stereo not given) | -19.1
50 | CCCn1nccc1NC(=O)c1ccc(Cl)c(N2CCNC2=O)c1 | 57

Row | Compound | INHIBITION [%]
51 | CS(=O)(=O)CCC(=O)Nc1cc(Cl)c(Cl)cn1 | 35.2
52 | CSc1ccccc1NC(=O)C1CSc2ncc(C)c(=O)n2C1 (stereo not given) | 60
53 | Cc1oncc1C(=O)NCc1cc(=O)n2c(n1)CN(C)CCC2 | 16.5
54 | COc1cccc(N2CCN(Cc3ncc[nH]3)CC2=O)c1 | -26.5
55 | O=C(NCc1ccc2nonc2c1)C1CCN(C(=O)C2CCC2)CC1 | -119
56 | C[C@H](c1ccc(F)cc1)n1c(C2CCC2)n[nH]c1=O | -6.59
57 | CC(NCc1cnc(N2CCOCC2)s1)c1ccc(Cl)s1 (stereo not given) | -19.1
58 | Cn1cnnc1CC1CCN(Cc2nn(C)c3cccc(Cl)c23)CC1 | 75.4
59 | c1cc(-c2c[nH]nc2C2CCCCC2)nc(N2CCCCCC2)n1 | 90.1
60 | Cc1cc(C)n(C(=O)c2cn(C)nc2S(=O)(=O)N2CCSCC2)n1 | 56.5
61 | Cc1ccc2oc(CN3CCC(C(=O)O)(n4ccnc4)CC3)c(C)c2c1 | -23.5
62 | COc1cc(C(C)=O)ccc1OCC(=O)N(C)Cc1cnn(C)c1 | 40.9
63 | c1coc(CN2CCC3(CCOCC3COCC3CC3)CC2)c1 (stereo not given) | 18.6
64 | COc1cccc(-c2nccnc2C2CCN(C(C)=O)CC2)c1 | 57.4
65 | Cc1nc2ccccn2c1CN1C[C@@H](CN2CCOCC2)[C@@H](CO)C1 | 12.8
66 | NC(=O)N1CCCCCC1C1CCN(c2nccc(C(F)(F)F)n2)CC1 (stereo not given) | 61.8
67 | Cc1ccc(C(=O)N2CCO[C@H]3[C@H](OCCN(C)C)CC[C@@H]32)o1 | -26.1
68 | O=c1[nH]c2cn(-c3ccccc3)c(=O)n2[nH]1 | 14.2
69 | CNc1cccc(C2CCCN(C(=O)c3ccncc3)C2)n1 (stereo not given) | 42.1
70 | CCOc1cncc(N2CCOCC2)n1 | 35.4
71 | Cc1ccc(CN2CCc3nnc(CN4CCCC4=O)n3CC2)s1 | 37.1
72 | NC(=O)C1CCN(C(=O)NCCOc2ccc3c(c2)OCO3)C1 (stereo not given) | -69.3
73 | CS(=O)(=O)CCN1CCCC1c1noc(C2CC2)n1 (stereo not given) | -38.2
74 | Cc1ccc(C)c2c(O)cc(CN3CCC(=O)NCC3C)nc12 (stereo not given) | 3.69
75 | O=C(NCC1CCN(CCc2ccccc2)C1)c1c(F)cccc1F (stereo not given) | 45.1
